Bioassay records deposited in PubChem by Columbia University Molecular Screening Center.
VCAM1 pot = enhances TNF alpha induced VCAM1 expression in HUVEC | AID 808 | activation, % at 2 µM | actives 0.19% (n = 93,000) | HUVEC TNFa-stimulated VCAM-1 immunofluorescence, high-content imaging; scaled per plate to unstimulated/TNFa-only wells;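 active = activation above the screen mean plus 3 SD, with well images confirming the hit on visual review, cut at about 28% in these data, passing the limit was not always enough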;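 also: signal is the number of cytoplasmic VCAM-1 stained grains per positive cell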
An asterisk follows results filed as active. A selection follows.

SMILES	VCAM1 pot
Cc1ccc(OCCNS(=O)(=O)c2cccs2)cc1	-3.9
COc1cc(C(=O)COC(=O)CNC(=O)C2CCCCC2)cc(OC)c1OC	3.7
Cc1ccc(S(=O)(=O)c2c(C)cc(C)nc2Oc2cccc(C(F)(F)F)c2)cc1	-6.2
Cc1cc(C)c2c(n1)sc1c(N3CCOCC3)ncnc12	-60.8
O=C(CC(=O)NN=C1CCCC1)NCCc1ccccc1	-10.0
COc1ccc(C(=O)N[C@H](C(=O)NCC2CCCCC2)C(C)C)cc1	-18.3
O=C(NCc1ccccc1)C1CCCN(C(=O)Nc2ccccc2)C1 (configuration not stated)	-2.8
CCOc1ccc(OCC)c(S(=O)(=O)N2CCCCC2C)c1 (configuration not stated)	-3.4
COc1ccc(CN(CC(=O)NCC2CCCO2)C(=O)CNS(=O)(=O)c2ccc(C)cc2)cc1 (configuration not stated)	18.0
CCCSC1=C(C#N)C(c2cccnc2)C(C(=O)OCC)=C(c2ccccc2)N1 (configuration not stated)	18.1
Cc1ccc(Cl)cc1NC(=O)CC(O)(C(F)(F)F)C(F)(F)F	38.4
COc1ccc(CCN2C(=O)CC(Sc3ncccc3C(=O)O)C2=O)cc1OC (configuration not stated)	-27.0
Cc1ccc(SCC(=O)NCc2cccnc2)cc1	-8.0
CC1CCC2(CC1)N=C(N)Nc1nc3ccccc3n12 (configuration not stated)	-5.6
CCOC(=O)c1cnn(-c2cc(C)c3ccccc3n2)c1N	-1.8
O=C(Cn1cnc2ccccc2c1=O)N1CCN(Cc2ccccc2)CC1	-5.1
O=S(=O)(CCc1nc2ccccc2s1)c1ccc2ccccc2c1	0.8
O=C(Cc1ccccc1)Nc1cccc(N2CCCC2)c1	38.3
CC(C)Oc1ccc(C(=O)NCc2ccco2)cc1	0.7
CCCCN(C)C(=O)C1CCC(=O)N(c2cc(OC)c(OC)c(OC)c2)C1c1ccc(OC)cc1 (configuration not stated)	-1.3
N#Cc1cc2c(=O)n3ccccc3nc2n(CC2CCCO2)c1=N (configuration not stated)	47.0*
COc1cccc(C2CC(=O)NC3=C2C(=O)CCC3)c1 (configuration not stated)	6.6
CCc1nnc(NC(=O)CSc2nnc(CSc3nc(C)cc(C)n3)o2)s1	-1.7
Cn1c(SCC(=O)Nc2nccs2)nnc1-c1ccncc1	-8.9
COc1ccc(CSc2nc3ccccc3[nH]2)cc1	-35.3
SMILES	VCAM1 pot
Cc1nc2ncnn2c(N2CCN(C(=O)Cc3cccs3)CC2)c1C	-0.9
O=C(CSCCO)Nc1cc(C(F)(F)F)ccc1Cl	5.8
Cc1oc(C(=O)O)cc1CSCc1cc(C(=O)O)c(C)o1	3.8
CC1CN(S(=O)(=O)c2ccc(Cl)c(C(F)(F)F)c2)CC(C)O1 (configuration not stated)	22.2
CC(C)c1ccc(NC(=O)C(c2ccccc2)N2CCC3(CC2)OCCO3)cc1 (configuration not stated)	-2.1
CN(c1ccccc1C(=O)NCc1ccccn1)S(C)(=O)=O	5.6
Cc1cc(C(F)(F)F)nn1CC(=O)Nc1ccc(Br)c2cccnc12	-5.5
CCOc1ccc(NC(=O)C23CC4CC(C2)CC(c2ccccc2)(C4)C3)cc1	0.7
CCOC(=O)c1ccc(-n2nc(C(F)(F)F)c3c(C)cc(=O)oc32)cc1	57.1*
CCCCS/C(=C(/C#N)C(N)=O)c1cc2c([nH]1)CCCC2	1.2
Cc1cccc(-c2nnc(SCCOc3ccc4c(C)cc(=O)oc4c3)o2)c1	-1.3
COc1cccc(-c2nnn(CC(=O)Nc3cc(OC)c(NC(=O)c4ccco4)cc3OC)n2)c1	3.3
CCc1ccc2nc(-c3cccc(C)c3)nc(SCC(=O)NCC3CCCO3)c2c1 (configuration not stated)	-4.2
Cc1cc(NC(=O)COc2ncnc3sc(C)c(C)c23)no1	19.7
O=C1c2ccccc2-c2nc3ccccc3nc21	1.7
Cn1c(CN2CCOCC2)nnc1SCC(=O)Nc1nccs1	-10.9
NCCN1CCN(CCN)CC1	-94.4
Brc1ccc(-c2nc(N/N=C/c3cccnc3)c3ccccc3n2)cc1	-41.0
O=C(O)C1C2C=CC(C2)C1C(=O)N1CCN(C/C=C/c2ccccc2)CC1 (configuration not stated)	9.6
CCCN1C2=C(C(=O)CCC2)C(c2ccc(F)cc2)C2=C1c1ccccc1C2=O (configuration not stated)	18.7
COc1ccc(OC)c2c(C)cc(N3CCN(C(=O)c4ccc(F)cc4)CC3)nc12	18.4
O=Nc1c(O)n(Cc2ccc(Cl)cc2Cl)c2ccccc12	38.5
CCC1(COC(NC(=O)c2cccnc2)(C(F)(F)F)C(F)(F)F)COC1	4.3
CCCCOc1ccc(NC(=O)CSc2nnnn2C)cc1	2.2
CC(C)(CO)NC(=O)CCCOc1ccc(Cl)cc1Cl	-93.4
